Source: PubChem (Buhrlage Lab, Dana-Farber Cancer Institute and Novartis Institutes for BioMedical Research (Cambridge, Mass))
Sampled rows, rich in hits. Any-hit rate of the full collection: about 14%.
USP30 inh – inhibitors of human USP30 deubiquitinase; Ubiquitin carboxyl-terminal hydrolase 30 (Homo sapiens), Q70CQ3; purified USP30, Ub-rhodamine cleavage fluorescence; inhibition, % at 25 µM; hit rate 5.3% among 47,000; AID 1645860, 2021
USP10 inh – inhibitors of human USP10 deubiquitinase; inhibition, % at 20 µM; purified USP10, Ub-rhodamine fluorescence, 60 min; AID 1645856, 2021; Ubiquitin carboxyl-terminal hydrolase 10 (Homo sapiens), Q14694; hit rate 1.1% among 47,000
USP28 block – inhibitors of human USP28 deubiquitinase; Ubiquitin carboxyl-terminal hydrolase 28 (Homo sapiens), Q96RU2; purified USP28, Ub-rhodamine cleavage fluorescence, 30 min; inhibition, % at 25 µM; hit rate 3% among 47,000
USP8 inh – inhibitors of human USP8 deubiquitinase; Ubiquitin carboxyl-terminal hydrolase 8 (Homo sapiens), P40818; purified USP8, Ub-rhodamine cleavage fluorescence, 30 min; inhibition, % at 20 µM; hit rate 4.2% among 47,000; AID 1645853, 2021
Target sequence (P40818 whole entry, looked up): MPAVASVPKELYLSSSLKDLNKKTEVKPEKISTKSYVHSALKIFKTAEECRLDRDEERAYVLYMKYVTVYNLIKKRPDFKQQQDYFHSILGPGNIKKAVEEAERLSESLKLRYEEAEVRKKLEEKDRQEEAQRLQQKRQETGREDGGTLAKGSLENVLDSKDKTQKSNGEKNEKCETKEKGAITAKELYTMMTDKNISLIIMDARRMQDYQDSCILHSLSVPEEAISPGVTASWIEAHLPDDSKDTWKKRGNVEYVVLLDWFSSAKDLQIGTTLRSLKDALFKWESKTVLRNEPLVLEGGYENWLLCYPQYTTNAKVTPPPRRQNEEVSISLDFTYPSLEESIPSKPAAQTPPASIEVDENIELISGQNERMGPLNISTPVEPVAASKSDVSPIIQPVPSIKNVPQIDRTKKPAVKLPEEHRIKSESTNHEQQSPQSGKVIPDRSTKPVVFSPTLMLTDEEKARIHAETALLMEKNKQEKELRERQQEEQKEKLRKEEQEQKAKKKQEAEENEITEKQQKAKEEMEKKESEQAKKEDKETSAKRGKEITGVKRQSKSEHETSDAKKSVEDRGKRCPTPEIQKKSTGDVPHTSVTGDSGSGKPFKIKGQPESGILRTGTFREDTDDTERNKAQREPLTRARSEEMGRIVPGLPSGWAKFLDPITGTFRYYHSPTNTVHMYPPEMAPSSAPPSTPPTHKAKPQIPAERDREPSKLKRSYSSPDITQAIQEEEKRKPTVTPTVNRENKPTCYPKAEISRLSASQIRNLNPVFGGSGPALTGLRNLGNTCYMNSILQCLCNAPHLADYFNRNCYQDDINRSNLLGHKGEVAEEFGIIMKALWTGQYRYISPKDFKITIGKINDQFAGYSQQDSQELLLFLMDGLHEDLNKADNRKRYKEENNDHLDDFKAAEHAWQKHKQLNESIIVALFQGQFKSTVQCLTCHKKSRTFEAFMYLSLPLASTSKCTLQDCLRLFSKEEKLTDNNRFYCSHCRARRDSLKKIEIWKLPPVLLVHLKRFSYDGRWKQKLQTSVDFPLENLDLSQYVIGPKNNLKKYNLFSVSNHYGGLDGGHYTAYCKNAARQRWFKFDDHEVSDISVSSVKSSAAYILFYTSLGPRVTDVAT
USP17 inh – inhibitors of human USP17 deubiquitinase | AID 1645855, 2021 | hit rate 6.5% among 47,000 | inhibition, % at 50 µM | purified USP17, Ub-rhodamine cleavage fluorescence, 3 h
Active calls of the source: *; nt = not tested or not shown. No stated cut-off is given here; in the data, active means inhibition above about 30%; inactive means the rest.

SMILES | USP30 inh | USP10 inh | USP28 block | USP8 inh | USP17 inh
CCN(CC(=O)Nc1cc(Cl)ccc1C)C(=O)/C=C/c1cc(OC)c(OC)c(OC)c1 | -13.4 | -0.8 | -14.0 | -9.5 | -16.0
CC(C)n1cnc2c(-c3ccccc3)cn(CC(=O)NCc3ccccc3)c2c1=O | -48.2 | -10.4 | -14.1 | 0.2 | 35.7*
CCc1nc(CN2CCN(C3CCOCC3)CC(C(N)=O)C2)c(C)[nH]1 (centres undefined) | 11.4 | -1.6 | -1.1 | 0.2 | -0.1
CC1CCc2c(sc(N)c2C(=O)NC2CCCC2)C1 (centres undefined) | -243.1 | -9.1 | -73.9 | 37.1* | -31.8
O=C(COc1ccc(C(=O)c2ccccc2)cc1)Nc1ccc2c(c1)OCO2 | 14.5 | 4.9 | 22.7 | -17.7 | -0.1
CCOc1ccc2nc(C(=O)N3CCN(C4CCCCC4)CC3)cn2n1 | -2.1 | -0.1 | -3.5 | 12.8 | 0.0
Oc1ccccc1-c1nc2ccc(Cl)cn2c1NCCc1ccccc1 | 4.8 | 6.9 | 7.6 | 77.8* | 14.6
O=c1cc(CN2CCOCC2)nc2nc(NCc3ccccc3)[nH]n12 | 23.2 | -10.5 | 2.2 | 27.0 | 11.0
CCCCCCCCCC(CCCCCCCCCC(=O)O)O[C@H]1O[C@@H](COC(C)=O)[C@H](O)[C@@H](OC(=O)CC(=O)O)[C@H]1O (some centres undefined) | 47.0* | 40.6* | 35.1* | 6.9 | 33.0*
CCOc1ccc(-c2nc(SCC(=O)Nc3cccc(C)c3)n3[nH]c(=O)cc3n2)cc1 | 14.5 | 53.1* | 18.2 | 41.8* | 39.9*
Cc1cccc(NC(=O)c2noc3c2CCc2sccc2-3)n1 | 22.0 | 5.5 | 14.6 | 94.1* | 64.8*
Cc1onc(-c2ccccc2)c1CNS(=O)(=O)c1ccc2c(c1)OCCO2 | -7.5 | 1.6 | -2.0 | -8.1 | -7.1
CN1[C@@H](CCC(=O)N2CC[C@@H](O)C2)CNC(=O)[C@@H]2[C@H]1CCN2C1CCCCC1 | -19.7 | -3.5 | -10.3 | -6.5 | -7.0
Cc1c(-c2ccc(Cl)cc2)nc2ccccc2c1NCCN(C)C | 6.2 | -2.9 | -3.0 | -11.0 | -2.6
Cc1cnc(C(=O)N2CCCC(c3ncc(Cc4ccccc4)o3)C2)cn1 (centres undefined) | nt | 0.5 | nt | -5.9 | -0.1
COc1cccc(NS(=O)(=O)c2cc(C(=O)N3CCCCC3)ccc2NCc2ccccc2OC)c1 | -31.4 | 2.9 | -10.4 | -8.4 | -15.5
Cc1cccc(NC(=O)c2cc3ccccc3c(=O)s2)c1 | nt | 18.1 | nt | 32.8* | 69.2*
CCOc1ccc(CCNC(=O)c2cccc3c2C(=O)N(c2ccc(OC)cc2)C3)cc1OCC | 15.0 | 22.3 | 2.8 | 28.3 | 20.1
COc1cc2c(cc1OC)-c1cc(NCc3cc(OC)c(OC)c(OC)c3)nc(=O)n1CC2 | -5.2 | -7.6 | 1.0 | -23.1 | nt
CCCc1ccc(S(=O)(=O)Nc2ccccc2F)cc1 | 31.7* | 11.6 | 22.9 | 14.9 | 25.8
COc1ccc(CC(=O)NC2CCN(c3ccc(C)cc3)C2=O)cc1 (centres undefined) | 17.4 | 2.6 | 16.3 | -3.5 | 38.2*
CC(=O)Nc1ccc(NC(=O)c2cc(-c3cc(C)cc(C)c3O)n[nH]2)cc1 | 62.2* | 10.0 | 45.5* | -7.8 | 35.0*
COc1cccc(OC)c1C(=O)Nc1c(NCc2ccccc2)c2ccccc2oc1=O | 16.8 | -0.3 | 17.8 | -51.9 | 30.5*
COc1ccc(Cl)cc1NC(=O)Nc1ccccc1N1CCCCC1 | -4.6 | -0.7 | -0.1 | 14.0 | -7.2
O=C(Nc1nnc2n1CCCS2)c1ccc(Br)o1 | -6.8 | 4.0 | 23.7 | -66.0 | -8.7
SMILES | USP30 inh | USP10 inh | USP28 block | USP8 inh | USP17 inh
Cc1nnc2n1CCN(C(=O)c1cc(-c3ccccc3)n[nH]1)C2 | 13.0 | 0.0 | 5.8 | 4.8 | 10.1
Cc1ccc(S(=O)(=O)CCC(=O)OCC(=O)c2cc(C)n(-c3ccc4c(c3)OCO4)c2C)cc1 | 2.9 | 5.8 | 17.7 | 57.9* | 41.1*
Cc1ccc(NS(=O)(=O)c2cc3c4c(c2)CC(=O)N4CCC3)cc1C | 13.1 | -1.5 | 9.7 | 19.4 | 3.7
CC(Nc1ccc(Oc2ccccc2)cc1)C(=O)Nc1ccc2c(c1)OCCO2 (centres undefined) | 0.0 | 5.5 | 17.5 | 19.0 | -24.8
Cc1c(Cl)cccc1NC(=O)c1ccc(N2CCCC2)nn1 | 61.2* | -4.2 | 25.4 | -17.3 | 55.7*
COc1ccccc1OC(C)C(=O)NCc1ccc(-c2ncncc2-c2cc(C)no2)cc1 (centres undefined) | 17.3 | -2.2 | 6.2 | 2.5 | 16.2
CCCCC(=O)Nc1nnc(C2CC(=O)N(c3ccc(C)cc3)C2)s1 (centres undefined) | -0.7 | 3.9 | -3.7 | 52.4* | 12.4
Cc1cccc(Nc2ccc(N3CCN(C(=O)c4ccccc4Cl)CC3)nn2)n1 | 24.9 | 1.5 | 15.1 | 3.6 | 11.8
Cc1cc(O)ccc1NC(=O)CC(NCCc1ccccc1)C(=O)O (centres undefined) | 6.0 | 2.8 | 7.8 | 30.8* | 12.3
CCOC(=O)N1CCN(C(=O)C2CCCN2S(=O)(=O)c2ccc(Cl)cc2)CC1 (centres undefined) | -5.1 | -2.1 | -2.2 | -14.5 | -2.6
Cc1noc(C2CN(C(=O)COc3ccc(Cl)cc3Cl)C2)n1 | -0.8 | 2.7 | -0.2 | -33.3 | -11.8
CN1[C@@H](CCC(=O)N2CCOCC2)CNC(=O)[C@@H]2[C@H]1CCN2Cc1ccc(F)cc1 | 1.4 | -0.4 | 17.6 | 43.0* | -72.2
COc1ccc(-c2cc(C(F)F)n3ncc(C(=O)Nc4ccc5c(c4)OCCO5)c3n2)cc1 | 55.9* | 3.2 | 4.8 | 4.2 | 11.0
COc1ccc(C(=O)/C=C\c2cn(-c3ccccc3)nc2-c2cccs2)cc1 | -14.0 | 1.4 | -11.9 | 2.3 | -2.7
O=C(COc1ccccc1-c1nnc(-c2ccccc2)o1)NCCCN1CCOCC1 | 7.6 | -1.2 | 4.6 | -2.6 | -1.1
O=C(NC1CCCCC1)C(c1ccc(F)cc1)N(C(=O)CN1C(=O)c2ccccc2S1(=O)=O)c1ccccc1 (centres undefined) | 31.5* | 15.9 | 11.2 | 13.5 | 20.4
O=c1ccc(-c2noc(-c3n[nH]c4ccccc34)n2)c[nH]1 | -194.5 | 0.0 | -77.0 | 56.0* | -26.8
Cc1cc(O)c2c(c1)C(=O)c1cc(O)cc(O)c1C2=O | -486.4 | -0.4 | -86.1 | -13.9 | 1.9
CCOc1ccccc1NC1c2ccccc2C(=O)N1c1cccnc1 (centres undefined) | -7.9 | -1.5 | 1.0 | 71.0* | 43.4*
Cc1ccc2cc(-c3noc(CCC(=O)NC4CCCC4)n3)c(=O)[nH]c2c1 | 22.3 | 46.6* | -4.9 | 74.6* | 4.4
Cc1nc(-c2noc3ccc(C(=O)NC4CCCC4)cc23)co1 | 33.1* | 2.8 | 17.0 | 16.6 | 31.6*
NS(=O)(=O)c1ccc(CNS(=O)(=O)/C=C/c2ccccc2)cc1 | 78.2* | 3.1 | 56.7* | 17.7 | 85.9*
COc1cc2c(cc1NC(=O)c1ccc(-n3cnnn3)cc1)oc1ccccc12 | -5.9 | 14.3 | -6.2 | -0.7 | 52.6*
CN1CCN(c2cc(C(C)(C)C)nc(-c3ccccn3)n2)CC1 | 7.4 | -0.3 | 18.0 | 15.8 | 21.4
